Source: PubChem BioAssay (several laboratories)
PriA SSB inh = blocks PriA binding to SSB C-terminal tail; AlphaScreen SSBct-PriA binding, biotinylated peptide; inhibition, % at 33 µM; 430,000 tested, 0.6% active; AID 1272365; in the data active = inhibition mostly above about 37%, no sharp cut-off; inactive = mostly below about 20%;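 note: plate controls were negative control peptide for no effect and reference peptide for full effect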
PrP UTR inh = inhibition of PrP 5' UTR reporter expression; 340,000 tested, 0.35% active; cell-based PrP 5' UTR mRNA reporter, plate reader; inhibition, % (concentration not given with the values); in the data active = inhibition above about 52%; note: 0 = median of the neutral control wells
PrPC surface inh = cell surface PrPC inhibition, primary TR-FRET screen; 370,000 tested, 0.43% active; P04156; inhibition, % at 13.8 µM; AID 720596; TR-FRET read-out; in the data active = inhibition above about 24%; note: 0% = median of the test wells and 100% = reference compound wells
3CLpro inhibitor = SARS-CoV 3CLpro protease inhibition | P0C6X7 | recombinant SARS-CoV 3CLpro, quenched FRET peptide cleavage | inhibition, % at 6 µM | 290,000 tested, 0.14% active | AID 1706; in the data active = inhibition above about 12%
PfHsp40 yeast = compounds rescuing yeast from Plasmodium falciparum HSP40 toxicity; AID 504582; 340,000 tested, 0.68% active; S. cerevisiae expressing PfHsp40, growth rescue, ATP luminescence; growth rescue, % at 12.5 µM; in the data active = growth rescue above about 28%, passing the limit was not always enough;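 note: yeast W303a lacking pdr1 and pdr3 grown in galactose medium; growth measured after three days at 30 °C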
BH1578 lux ind = quorum light induction in luxS cqsA deficient V. cholerae | V. cholerae BH1578 lux reporter, luminescence, 6 h | activation, % at 18.7 µM | 350,000 tested, 0.16% active; in the data active = activation mostly above about 9.7%, no sharp cut-off
* hit, by the source's call; i = inactive; / = not tested or not shown. An excerpt weighted towards active compounds, which were near 1.6% of everything screened.

SMILES	PriA SSB inh	PrP UTR inh	PrPC surface inh	3CLpro inhibitor	PfHsp40 yeast	BH1578 lux ind
Cc1cccc(-n2ccnc2SCC(=O)Nc2ccc([N+](=O)[O-])cc2)c1C	51*	/	/	/	/	/
CCOC(=O)C(/C=C(\C#N)C(=O)OCC)=C(N)N1CCN(c2ccccc2)CC1	-8	/	/	/	/	/
O=S(=O)(NCC1CCCO1)c1ccc(Cl)cc1 (stereo unspecified)	-14	-10	-9	3	2	-1
CCc1cc(C(=O)NNC(=S)Nc2cc(C)ccc2C)cs1	-6	-22	0	0	1	2
O=S(=O)(c1ccccc1)c1cnn(-c2ccccc2)c1-c1ccc(F)cc1	-4	-11	-3	7	49*	/
O=C(CSc1cccc2cccnc12)n1c2ccccc2c2ccccc21	73*	/	/	/	/	/
COc1ccc(OC)c(S(=O)(=O)Nc2ccc3c(c2)N(C(=O)C2CCCO2)CC3)c1 (stereo unspecified)	-11	/	/	/	/	/
N#CC1=C2N=C(N)c3c(sc4c3CCCCC4)N2C2=C(C(=O)CCC2)C1c1ccccc1 (stereo unspecified)	44*	-1	3	-6	2	3
CN(C)S(=O)(=O)c1ccc(C(=O)Oc2coc(CSc3ncccn3)cc2=O)cc1	-4	-16	3	-1	94*	0
O=C(c1ccsc1)N1CC(Oc2nccs2)C1	-1	/	/	/	/	/
S=C1NC[C@H](CC2CCCCC2)N1CC1CCCCC1	-2	-20	3	1	98*	0
COc1ccc(NC(=O)Nc2cccc(-c3ccc(N4CCCC4)nn3)c2)cc1	13	/	/	/	/	/
O=C1c2ccccc2C2=Nc3ccccc3SC(c3cccc(F)c3)C12 (stereo unspecified)	27	-15	6	3	281*	0
N#CCC(=O)NN=Cc1ccccc1OC/C=C/c1ccccc1	71*	/	/	/	/	/
O=c1c2ccccc2nc(-c2ccc(-c3ccccc3)cc2)n1-c1ccncc1	8	-22	4	1	341*	-6
O=C(NCCN1CCOCC1)c1ccc2c(c1)N(Cc1ccc(F)cc1)C(=O)CS2	10	-5	2	10	1	i
O=c1c2[nH]c3ccc(Br)cc3c2ncn1CCCn1ccnc1	61*	-18	-3	2	7	i
CCCCCCCCCCCCCCCC[n+]1ccc(/C=N/O)cc1	/	3	31*	10	-1	3
O=C(CN1C(=O)C2CCCCC2C1=O)Nc1nc(-c2ccccn2)cs1 (stereo unspecified)	81*	-6	6	-5	-1	i
CC/C(=C\c1ccc(N(C)C)cc1)c1ccncc1	49*	-31	0	/	2	/
COc1ccc(/C=N\NC(=O)CNC(=O)c2ccccc2Br)cc1	-3	/	/	/	/	/
O=C(NCCN1CCOC(c2ccccc2)C1)c1c(F)cccc1Cl (stereo unspecified)	-2	/	/	/	/	/
CCOC(=O)c1cc(C)sc1N1C(=O)C2C3C=CC(C3)C2C1=O (stereo unspecified)	-7	-3	12	2	0	30*
CC1=C(C)C(=NOS(=O)(=O)c2ccccc2)C=CC1=O	-9	/	/	/	/	/
O=C(c1cnccn1)N1CCN(c2ccc(-c3noc(C(F)(F)F)n3)cn2)CC1	-17	/	/	/	/	/
SMILES	PriA SSB inh	PrP UTR inh	PrPC surface inh	3CLpro inhibitor	PfHsp40 yeast	BH1578 lux ind
Cc1ccc(N2C(=O)N(Cc3ccc(Br)cc3F)c3ccccc3S2(=O)=O)cc1C	-2	/	/	/	/	/
C[C@@H]1C[C@@H]2OC(=O)[C@]3(C)[C@H]2[C@@H](OC3(C)O)[C@]2(C)C(=O)C=C[C@H]12 (stereo partly specified)	-13	-22	1	/	-1	-11
CCOc1ccc(NC(N)=Nc2nc(C)cc(C)n2)cc1	10	/	/	/	/	/
Cc1nn(-c2ccccc2)c(C)c1/C=N/NC(=O)c1cc(-c2ccc(Br)s2)[nH]n1	/	-12	-6	-3	-2	-2
Cn1c2c(c(=O)[nH]c1=O)C(c1ccc(O)cc1)C1=C(N2)c2ccccc2C1=O (stereo unspecified)	11	-3	-23	4	8	25*
CC(=O)Nc1ccc(NC(=O)c2nc(S(=O)(=O)Cc3cccc(C)c3)ncc2Cl)cc1	-15	8	71*	-3	1	3
Cc1ccc(S(=O)(=O)Nc2nccs2)cc1[N+](=O)[O-]	-3	-14	4	1	-1	0
CCOC(=O)C1CCN(C[C@H](O)COc2ccccc2Br)CC1	1	/	/	/	/	/
Nc1ccccc1-c1nc2ccccc2s1	-162	-67	3	0	0	-1
O=C(Nc1ccc(F)cc1)Nc1ccc(S(=O)(=O)N2CCCC2)cc1	-1	-9	11	/	0	-3
CCn1c(CNc2ccc(Cl)cc2)nnc1SCc1ccc(Cl)cc1	14	-20	16	5	166*	i
O=C(Nc1ccccc1Cl)ON=C1c2ccccc2-c2ccccc21	-8	-30	/	6	88*	i
